PubChem BioAssay (NCATS)
Results filed as inconclusive are left out. Calls of active or inactive are those of the source. Calls come from the whole dose curve; as a rule, active = well fitted curve in the direction sought with a large enough effect; inconclusive = small, poorly fitted or top-dose-only effect, or another doubt; inactive = no such curve, though single readings can be large; an effect the other way counts as inactive or inconclusive.

How the values were obtained:
[1] = target: Rap guanine nucleotide exchange factor 3 (Homo sapiens) (UniProt O95398); test: Confirmatory qHTS for agonist of cAMP-regulated guanine nucleotide exchange factor 3 (EPAC1) (AID 1645881);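 note: EPAC1 catalysed release of BODIPY-GDP from Rap1B seen as fluorescence loss; 100% = effect of cAMP agonist control; nearly all actives have a fitted effect of over 75% in size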
[2] = target: Rap guanine nucleotide exchange factor 4 (Homo sapiens) (UniProt Q8WZA2); test: Confirmatory qHTS for agonist of cAMP-regulated guanine nucleotide exchange factor 4 (EPAC2) (AID 1645884);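 note: nucleotide exchange releases bodipy-GDP from Rap1 and this lowers its fluorescence; % is set by controls: 0 for no effect and ±100 for the full control effect; nearly all actives have a fitted effect of over 65% in size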
[3] = target: Rap guanine nucleotide exchange factor 4 (Homo sapiens) (UniProt Q8WZA2); test: Confirmatory qHTS for antagonist of cAMP-regulated guanine nucleotide exchange factor 4 (EPAC2) (AID 1645885); note: nearly all actives have a fitted effect of over 25% in size; for activity change, negative = inhibition: % is set by controls: 0 for no effect and ±100 for the full control effect
[4] = target: Rap guanine nucleotide exchange factor 3 (Homo sapiens) (UniProt O95398); test: Counterscreen qHTS for antagonist of cAMP-regulated guanine nucleotide exchange factor 3 (EPAC1) (AID 1645888);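 note: fluorescence loss as bound BODIPY-GDP is released from Rap1B; % of control where 0% means no effect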
Summary of the method: (§1)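 Measured: fluorescence of BODIPY-GDP bound to Rap1B, which falls as exchange proceeds. Conditions include 50 uM competing GDP, 5 and 30 min reads, and a later cAMP challenge for antagonist detection.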

[5] = target: Rap guanine nucleotide exchange factor 3 (Homo sapiens) (UniProt O95398); test: Counterscreen qHTS for agonist of cAMP-regulated guanine nucleotide exchange factor 3 (EPAC1) (AID 1645889); note: % of control where 0% means no effect; nearly all actives have a fitted effect of over 40% in size
Summary of the method: as §1

[6] = target: Cytochrome P450 3A4 (Homo sapiens) (UniProt P08684); test: qHTS Assay for Inhibitors and Substrates of Cytochrome P450 3A4 (AID 884); note: series mostly up to about 57 µM; % is set by controls: 0 for no effect and ±100 for the full control effect; nearly all actives have a fitted effect of over 50% in size
Summary of the method: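 Luminescent readout of luciferin produced by CYP3A4 (20 nM) dealkylation of Luciferin-PPXE, 25 uM (its KM). NADPH-driven reaction ran 60 min at RT after 10 min compound preincubation; data scaled to 57 uM ketoconazole as 100% inhibition.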

[7] = Confirmation and Secondary Assay for Modulators of Hemoglobin Beta Chain Splicing at IVS2 705 locus (AID 930);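 note: HeLa cells stably expressing the EGFP-705 splicing reporter; series mostly up to about 46 µM; % of control where 0% means no effect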
Summary of the method: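 Restored EGFP fluorescence after 2-day compound exposure reports splicing correction in IVS2-705 EGFP reporter HeLa cells; positive control was 500 nM splice-blocking PNA oligo. Signal measured as well total peak GFP intensity (488 nm excitation).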

[8] = target: Ubiquitin carboxyl-terminal hydrolase 1 (Homo sapiens) (UniProt O94782); test: Inhibitors of USP1/UAF1: Pilot qHTS (AID 504865);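 note: rhodamine fluorescence freed from ubiquitin-rhodamine substrate followed over time; top concentration of the series differs between compounds; % is set by controls: 0 for no effect and ±100 for the full control effect; nearly all actives have a fitted effect of over 35% in size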
Summary of the method: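 USP1/UAF1 complex at 1 nM preincubated 15 min at room temperature with compound, then Ub-Rho substrate added at 150 nM final. Fluorescence (480/540 nm) read kinetically in 50 mM HEPES pH 7.8, 0.5 mM EDTA, 1 mM TCEP, 0.1 mg/ml BSA, 0.01% Tween-20.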

[9] = target: DNA dC->dU-editing enzyme APOBEC-3G (Homo sapiens) (UniProt Q9HC16); test: qHTS for inhibitors of Vif-A3G interactions: Validation (AID 588379); note: 0% is about no effect
Summary of the method: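 Yellow fluorescence (Ex 488, Em 500-530) of Vif-coexpressing HeLa A3G-eYFP cells, scanned by Acumen cytometer, reports blocked A3G degradation. Cells plated at 700/well overnight at 37 deg C before compound addition, then a further overnight compound incubation at 37 deg C.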

[10] = Confirmation and Secondary Assay for Modulators of Hemoglobin Beta Chain Splicing at IVS2 654 locus (AID 910);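 note: per-well total GFP intensity by laser scanning cytometry after 2-day treatment; % of control where 0% means no effect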
Summary of the method: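 HeLa cells stably carrying EGFP interrupted by mutant beta-globin IVS2-654 intron (CMV-driven) were treated with compound for 2 days at 37C; corrected splicing was scored as total peak GFP intensity per well (488 nm excitation, 500-520 nm emission).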

[11] = target: Glutathione peroxidase 1 (Homo sapiens) (UniProt P07203); test: Primary qHTS Assay for Inhibitors of Recombinant Selenoprotein Glutathione Peroxidase 1 (GPX1) (AID 1845191); note: nearly all actives have a fitted effect of over 65% in size
Summary of the method: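 GPX1 10 nM, GR 100 nM, GSH 1 mM, NADPH 0.5 mM, CHP 0.5 mM (final). 30-min cpd preincubation, RT. Ex340/Em450 read t=0, t=15 min.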

[12] = target: Phospholipid hydroperoxide glutathione peroxidase GPX4 (Homo sapiens) (UniProt P36969); test: Primary qHTS Assay for Inhibitors of Recombinant Selenoprotein Glutathione Peroxidase 4 (GPX4) (AID 1845192); note: nearly all actives have a fitted effect of over 65% in size
Summary of the method: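 qHTS, GR-coupled: GPX4 200 nM + cpd 30 min RT → GSH 1 mM, NADPH 0.5 mM, GR 100 nM → CHP 0.5 mM start; fluor 340/450 at t0 and t15 min; no-enzyme wells as control.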

Sequence of Rap guanine nucleotide exchange factor 3 (Homo sapiens) (O95398 whole entry, looked up): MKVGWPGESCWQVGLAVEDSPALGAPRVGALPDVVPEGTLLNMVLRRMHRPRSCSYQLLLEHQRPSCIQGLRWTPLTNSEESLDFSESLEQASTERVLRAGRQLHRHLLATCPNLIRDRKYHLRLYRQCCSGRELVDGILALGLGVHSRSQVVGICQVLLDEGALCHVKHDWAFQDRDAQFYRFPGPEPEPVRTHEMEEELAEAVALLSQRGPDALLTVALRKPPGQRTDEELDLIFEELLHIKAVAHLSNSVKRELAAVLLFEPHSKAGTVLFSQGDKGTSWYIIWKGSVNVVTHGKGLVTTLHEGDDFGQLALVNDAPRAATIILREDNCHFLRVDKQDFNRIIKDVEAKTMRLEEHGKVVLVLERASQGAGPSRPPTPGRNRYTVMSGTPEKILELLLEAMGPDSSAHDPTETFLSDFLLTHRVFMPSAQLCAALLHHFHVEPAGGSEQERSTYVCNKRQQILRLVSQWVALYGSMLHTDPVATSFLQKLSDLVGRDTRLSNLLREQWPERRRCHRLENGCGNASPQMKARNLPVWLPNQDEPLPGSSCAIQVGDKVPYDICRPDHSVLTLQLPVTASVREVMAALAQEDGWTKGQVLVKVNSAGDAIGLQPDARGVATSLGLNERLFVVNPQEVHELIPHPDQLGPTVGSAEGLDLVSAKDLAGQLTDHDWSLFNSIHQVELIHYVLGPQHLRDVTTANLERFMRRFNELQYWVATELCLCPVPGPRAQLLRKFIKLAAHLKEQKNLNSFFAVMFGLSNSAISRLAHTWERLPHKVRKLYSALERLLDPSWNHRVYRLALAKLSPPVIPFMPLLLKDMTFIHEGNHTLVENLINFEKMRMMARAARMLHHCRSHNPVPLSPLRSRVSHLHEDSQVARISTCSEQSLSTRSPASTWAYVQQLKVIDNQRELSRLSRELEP
Sequence of Rap guanine nucleotide exchange factor 4 (Homo sapiens) (Q8WZA2 whole entry, looked up): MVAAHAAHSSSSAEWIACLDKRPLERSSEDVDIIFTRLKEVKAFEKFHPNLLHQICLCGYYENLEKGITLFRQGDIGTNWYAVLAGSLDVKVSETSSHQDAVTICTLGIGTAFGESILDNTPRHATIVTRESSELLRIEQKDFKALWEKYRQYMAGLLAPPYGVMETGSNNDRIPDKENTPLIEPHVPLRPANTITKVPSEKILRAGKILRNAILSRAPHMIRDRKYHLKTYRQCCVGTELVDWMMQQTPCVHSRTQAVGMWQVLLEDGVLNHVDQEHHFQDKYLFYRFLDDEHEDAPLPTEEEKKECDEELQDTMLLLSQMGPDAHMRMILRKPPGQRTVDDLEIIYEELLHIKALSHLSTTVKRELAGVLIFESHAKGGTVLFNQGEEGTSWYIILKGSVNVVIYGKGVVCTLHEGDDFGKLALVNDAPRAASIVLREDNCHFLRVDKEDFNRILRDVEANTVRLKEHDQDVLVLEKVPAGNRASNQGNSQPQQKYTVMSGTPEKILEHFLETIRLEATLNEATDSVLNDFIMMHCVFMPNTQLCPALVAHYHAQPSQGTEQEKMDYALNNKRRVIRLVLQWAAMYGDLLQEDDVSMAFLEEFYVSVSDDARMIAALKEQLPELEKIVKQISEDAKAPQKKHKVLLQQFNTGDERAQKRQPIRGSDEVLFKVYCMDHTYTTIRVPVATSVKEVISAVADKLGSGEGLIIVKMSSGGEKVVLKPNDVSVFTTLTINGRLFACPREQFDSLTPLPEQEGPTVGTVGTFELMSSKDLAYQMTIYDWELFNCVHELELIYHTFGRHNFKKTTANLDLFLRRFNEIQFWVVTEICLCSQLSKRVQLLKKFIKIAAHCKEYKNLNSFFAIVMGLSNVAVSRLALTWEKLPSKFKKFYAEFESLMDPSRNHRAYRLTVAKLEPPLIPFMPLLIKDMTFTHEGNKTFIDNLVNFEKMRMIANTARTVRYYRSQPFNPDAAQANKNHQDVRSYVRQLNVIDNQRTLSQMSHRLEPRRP
Sequence of Cytochrome P450 3A4 (Homo sapiens) (P08684 whole entry, looked up): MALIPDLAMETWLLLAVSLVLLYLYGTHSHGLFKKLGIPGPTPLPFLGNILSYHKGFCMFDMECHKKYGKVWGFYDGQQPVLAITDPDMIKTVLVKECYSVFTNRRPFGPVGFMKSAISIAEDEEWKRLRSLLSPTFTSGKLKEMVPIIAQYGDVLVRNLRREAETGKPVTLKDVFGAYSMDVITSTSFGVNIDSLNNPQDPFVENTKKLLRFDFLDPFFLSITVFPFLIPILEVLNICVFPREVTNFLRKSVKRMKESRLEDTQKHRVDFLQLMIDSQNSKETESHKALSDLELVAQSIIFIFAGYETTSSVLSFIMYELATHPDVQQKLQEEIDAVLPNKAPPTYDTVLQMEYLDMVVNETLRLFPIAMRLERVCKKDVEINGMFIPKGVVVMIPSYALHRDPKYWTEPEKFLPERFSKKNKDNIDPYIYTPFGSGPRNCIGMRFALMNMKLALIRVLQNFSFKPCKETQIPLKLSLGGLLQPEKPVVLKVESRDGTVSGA
Sequence of Ubiquitin carboxyl-terminal hydrolase 1 (Homo sapiens) (O94782 whole entry, looked up): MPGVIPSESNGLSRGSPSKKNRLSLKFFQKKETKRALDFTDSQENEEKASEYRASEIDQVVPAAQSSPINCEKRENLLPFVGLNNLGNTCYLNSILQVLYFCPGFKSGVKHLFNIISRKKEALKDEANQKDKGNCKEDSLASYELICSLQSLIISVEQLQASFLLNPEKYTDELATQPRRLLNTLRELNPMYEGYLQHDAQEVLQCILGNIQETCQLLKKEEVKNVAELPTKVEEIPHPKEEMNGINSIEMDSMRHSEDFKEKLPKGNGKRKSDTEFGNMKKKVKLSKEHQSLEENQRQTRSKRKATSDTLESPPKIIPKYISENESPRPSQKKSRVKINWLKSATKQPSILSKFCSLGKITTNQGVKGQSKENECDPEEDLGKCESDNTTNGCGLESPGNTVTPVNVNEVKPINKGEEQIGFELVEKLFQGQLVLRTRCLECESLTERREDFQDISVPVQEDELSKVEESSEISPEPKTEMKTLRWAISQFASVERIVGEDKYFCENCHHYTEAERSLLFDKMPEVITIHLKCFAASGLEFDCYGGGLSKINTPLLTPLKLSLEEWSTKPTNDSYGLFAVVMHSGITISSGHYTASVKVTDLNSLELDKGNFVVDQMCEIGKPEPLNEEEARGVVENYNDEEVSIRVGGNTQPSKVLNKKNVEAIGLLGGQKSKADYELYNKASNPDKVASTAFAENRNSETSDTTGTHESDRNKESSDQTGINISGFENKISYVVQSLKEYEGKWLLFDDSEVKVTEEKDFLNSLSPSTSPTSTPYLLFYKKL
Sequence of Glutathione peroxidase 1 (Homo sapiens) (P07203 whole entry, looked up): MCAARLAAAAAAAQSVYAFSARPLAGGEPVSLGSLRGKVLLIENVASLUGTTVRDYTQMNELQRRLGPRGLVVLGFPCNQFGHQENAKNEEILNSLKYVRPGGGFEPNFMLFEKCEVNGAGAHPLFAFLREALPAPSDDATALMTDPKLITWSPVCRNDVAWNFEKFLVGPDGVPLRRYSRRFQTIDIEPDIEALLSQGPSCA
Sequence of Phospholipid hydroperoxide glutathione peroxidase GPX4 (Homo sapiens) (P36969 whole entry, looked up): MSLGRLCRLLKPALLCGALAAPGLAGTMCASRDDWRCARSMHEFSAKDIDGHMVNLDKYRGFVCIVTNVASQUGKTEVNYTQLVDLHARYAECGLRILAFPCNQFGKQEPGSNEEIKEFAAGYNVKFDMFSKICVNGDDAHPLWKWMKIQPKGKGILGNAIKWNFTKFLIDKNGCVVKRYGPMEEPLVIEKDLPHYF
Sequence of DNA dC->dU-editing enzyme APOBEC-3G (Homo sapiens) (Q9HC16 whole entry, looked up): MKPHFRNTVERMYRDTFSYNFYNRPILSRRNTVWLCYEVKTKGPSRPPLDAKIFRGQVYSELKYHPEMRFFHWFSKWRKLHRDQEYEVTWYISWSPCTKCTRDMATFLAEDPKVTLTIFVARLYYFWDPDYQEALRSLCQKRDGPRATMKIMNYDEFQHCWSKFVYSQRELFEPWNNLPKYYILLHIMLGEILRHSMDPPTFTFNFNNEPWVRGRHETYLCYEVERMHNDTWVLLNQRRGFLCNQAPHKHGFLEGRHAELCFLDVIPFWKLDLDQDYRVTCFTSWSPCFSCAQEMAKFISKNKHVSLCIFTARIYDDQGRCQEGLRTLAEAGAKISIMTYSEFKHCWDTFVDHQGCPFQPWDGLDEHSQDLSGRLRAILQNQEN

Cc1ccsc1C(=O)OCC(=O)NCCNC(=O)COC(=O)c1sccc1C
inactive: Potency [1] | Potency [2] | Potency [3] | Potency [4] | Potency [5]

COC(=O)c1ccccc1NC(=O)CN1C(=O)COc2ccccc21
inactive: Potency [1] | Potency [2] | outcome [3] inactive [at 12.7 µM] | Potency [4]

Nc1nc2c(nc(Br)n2C2OC(CO)C(O)C2O)c(=O)[nH]1 (centres undefined)
inactive: Potency [6] | Potency [7] | Potency [8]

Cc1ccccc1N(CC(=O)NC1CCCC1)C(=O)c1csnn1
inactive: Potency [1] | activation [2] -0.443% [at 17.1 µM, percent relative to cAMP agonist control] | Potency [3] | activity change, negative = inhibition [4] -9.99% [at 30.8 µM] | activation [5] -0.253% [at 30.8 µM]

CCOC(=O)c1c(C)nc2sc(C(N)=O)c(N)c2c1-c1ccccc1
inactive: Potency [1] | activation [2] -0.736% [at 17.1 µM, percent relative to cAMP agonist control] | Potency [3] | activity change, negative = inhibition [4] -13.8% [at 30.8 µM]

COc1ccc(C2CC(=O)c3c(O)cc(OC4OC(COC5OC(C)C(O)C(O)C5O)C(O)C(O)C4O)cc3O2)cc1O (centres undefined)
inactive: outcome [9]

CC(OC(=O)CNC(=O)COc1ccccc1)C(=O)N(C)Cc1ccccc1 (centres undefined)
inactive: Potency [1] | activation [2] 1.04% [at 17.1 µM, percent relative to cAMP agonist control] | Potency [3] | activity change, negative = inhibition [4] -17.7% [at 30.8 µM] | activation [5] -1.24% [at 30.8 µM]

CN1CCCC1CCO[C@@](C)(c1ccccc1)c1ccc(Cl)cc1 (some centres undefined)
inactive: Potency [10] | Potency [7]

Nc1nc2c(nc(Cl)n2C2OC(CO)C(O)C2O)c(=O)[nH]1 (centres undefined)
inactive: Potency [6] | Potency [10] | Potency [7] | Potency [8]

COc1cc(/C=C(\C#N)C(=O)NC(C)C)cc(Cl)c1O
inactive: Potency [1] | Potency [2] | Potency [3] | Potency [4] | Potency [5]

O=C(Nc1cc(C(=O)Nc2ccccc2C(=O)O)cc(C(=O)Nc2ccccc2C(=O)O)c1)c1ccccc1
inactive: Potency [1] | activation [2] 5.98% [at 17.1 µM, percent relative to cAMP agonist control] | Potency [3] | activity change, negative = inhibition [4] 11.5% [at 30.8 µM]

COc1cc(/C=C2\SC(=O)NC2=O)ccc1Oc1ccc([N+](=O)[O-])cc1[N+](=O)[O-]
inactive: Potency [1] | Potency [2] | Potency [3] | Potency [4] | Potency [5]

NC1=NCCN1CC(=O)O
inactive: Potency [6] | Potency [10] | Potency [7] | Potency [8]

Cc1ccc(S(=O)(=O)/N=C2\C=C(Nc3cccc(C(=O)O)c3)C(=O)c3ccccc32)c(C)c1
inactive: Potency [1] | Potency [2] | Potency [3] | Potency [4] | Potency [5]

CC(C)CCNC1c2ccccc2C(=O)N1Cc1ccccc1 (centres undefined)
inactive: Potency [1] | activation [2] 11.2% [at 17.1 µM, percent relative to cAMP agonist control] | Potency [3] | activity change, negative = inhibition [4] -10.7% [at 30.8 µM] | activation [5] 2.24% [at 30.8 µM]

O=C1NN(c2ccccc2)C(=O)/C1=C/c1ccc(Sc2cccc3ccccc23)o1
inactive: Potency [1] | activation [2] 3.36% [at 17.1 µM, percent relative to cAMP agonist control] | Potency [3] | activity change, negative = inhibition [4] -8.41% [at 30.8 µM] | activation [5] 23.8% [at 30.8 µM]

O=C(N/N=C/c1cc(Br)c(O)c(Br)c1)c1cc2c(ccc3ccccc32)o1
inactive: Potency [1] | activation [2] -5.24% [at 17.1 µM, percent relative to cAMP agonist control] | Potency [3] | activity change, negative = inhibition [4] -6.71% [at 30.8 µM] | activation [5] 1.28% [at 30.8 µM]

Cc1c(Cl)ccc2c(C(=O)O)cc(-c3ccccc3)nc12
inactive: Potency [1] | activation [2] 9.62% [at 17.1 µM, percent relative to cAMP agonist control] | Potency [3] | activity change, negative = inhibition [4] 5.51% [at 30.8 µM]

C=C(C)C1Cc2c(ccc(C(=O)O)c2O)O1 (centres undefined)
inactive: Potency [6] | Potency [7] | Potency [8]

CC(C)[C@H]1CC[C@H](C)C[C@H]1O
inactive: Potency [11] | Potency [12]

COCCn1c(SCC(=O)c2ccccc2)nc2cc(C(=O)NC3CCCC3)ccc2c1=O
inactive: Potency [1] | Potency [2] | Potency [3] | Potency [4]

COc1ccc(C(=O)NCCONC(=O)c2ccc(OC)cc2)cc1
inactive: Potency [1] | Potency [2] | Potency [3] | Potency [4] | Potency [5]
